This is a sample that favours compounds with a hit; in the whole collection about 6% have one here.
Tau fibril ThT = inhibitors of human tau fibril formation, thioflavin T binding; P10636; recombinant tau K18 P301L, heparin-induced fibrillization, ThT fluorescence; Potency, µM (series often up to 57.4 µM), inactives show at the top dose activity, negative = inhibition, most hits filed as inhibitors; 270,000 tested, 2.1% active; AID 1460; also: nearly all actives have a fitted effect of over 55% in size
Target sequence (P10636 561-689 P618L limits assumed): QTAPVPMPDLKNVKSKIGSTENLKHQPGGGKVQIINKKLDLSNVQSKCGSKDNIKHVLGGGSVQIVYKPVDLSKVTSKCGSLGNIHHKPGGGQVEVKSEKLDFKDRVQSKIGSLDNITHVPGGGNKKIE
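In this qHTS, human K18 P301L tau is incubated with compound and heparin for 6 hr at 37 C, and Thioflavin T fluorescence then reports fibril load.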
Tau FP inhib = inhibitors of human tau fibril formation; P10636; K18 P301L tau heparin fibrillization, Alexa594 FP, 6 h; Potency, µM (titrated, usually from 57.7 µM), for the others: at the top dose activity, negative = inhibition, hits mostly inhibitors; 280,000 tested, 0.39% active; AID 1468; also: nearly all actives have a fitted effect of over 55% in size
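Quantitative HTS format: compounds meet 15 uM recombinant K18 P301L tau and Alexa 594-tau tracer in 100 mM sodium acetate pH 7; 20 uM heparin triggers fibrillization at 37 C over 6 hr; FP gives the signal.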
VDR inhibitor = blocks the human vitamin D receptor. Potency, µM, inactives show max response, negative = inhibition, actives largely listed as inhibitors. 400,000 tested, 0.93% active. P11473. VDR-SRC2-3 peptide fluorescence polarization, 2 h
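Compounds are added to VDR with labelled SRC2-3 coactivator peptide and held 2 h at room temperature. Inhibition of the VDR–peptide interaction is then read as a change in fluorescence polarization.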
Tau fluor cs = counter-screen for tau fibril formation inhibitors; tau K18 P301L (four-repeat tau fragment) Alexa594 fluorescence, heparin fibrillization; Potency, µM (doses to about 57.7 µM), without a hit: at the highest dose activity change, negative = decrease; 280,000 tested, 0.93% active; AID 1463; also: nearly all actives have a fitted effect of over 55% in size
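Human K18 P301L tau (15 uM unlabeled plus 0.24 uM Alexa 594-labeled, final) in 100 mM sodium acetate pH 7 was mixed with compound and 20 uM heparin and incubated 6 hr at 37 C.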
PLK1 PBD inh = PLK1 (human) polo-box domain binding inhibition | P53350 | Plk1 PBD binding of FITC phosphopeptide, fluorescence polarization | Potency, µM, without a hit: max response, negative = inhibition, most hits filed as inhibitors | 360,000 tested, 2.8% active | AID 720504; also: series mostly up to about 57 µM; nearly all actives have a fitted effect of over 65% in size
Target sequence (P53350 whole entry, looked up, the tested form may be a part): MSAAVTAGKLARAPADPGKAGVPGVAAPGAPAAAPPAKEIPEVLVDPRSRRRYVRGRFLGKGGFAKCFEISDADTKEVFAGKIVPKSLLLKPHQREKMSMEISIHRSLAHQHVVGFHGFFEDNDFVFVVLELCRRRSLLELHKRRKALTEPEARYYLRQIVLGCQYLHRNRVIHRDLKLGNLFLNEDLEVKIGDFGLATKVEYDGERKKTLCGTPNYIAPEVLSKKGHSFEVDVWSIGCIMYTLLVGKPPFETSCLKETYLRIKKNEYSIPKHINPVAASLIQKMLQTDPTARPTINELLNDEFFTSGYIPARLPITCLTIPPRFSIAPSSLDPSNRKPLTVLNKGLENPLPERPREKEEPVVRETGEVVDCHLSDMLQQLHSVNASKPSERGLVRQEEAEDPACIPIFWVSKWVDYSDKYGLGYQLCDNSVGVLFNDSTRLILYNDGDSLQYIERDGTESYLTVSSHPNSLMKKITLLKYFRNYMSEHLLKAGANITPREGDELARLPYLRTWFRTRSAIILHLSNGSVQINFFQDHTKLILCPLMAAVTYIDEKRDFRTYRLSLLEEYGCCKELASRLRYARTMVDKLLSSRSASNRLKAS
Sfp inh = blocks B. subtilis Sfp PPTase activity; 310,000 tested, 3.5% active; Q9F4F7; Potency, µM, for the others: largest response in the series, negative = inhibition, hits mostly inhibitors; Biochemical Sfp PPTase activity, qHTS;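 also: the enzyme is Sfp with the accession as filed and its product quenches rhodamine fluorescence; 0% = enzyme reaction without inhibitor and -100% = no enzyme wells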
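Compounds were incubated with enzyme (final 15 nM) for 15 min at room temperature before substrate addition started the reaction. Fluorescence at 525 nm excitation, 598 nm emission was recorded immediately and after 30 minutes.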
The depositor's hits bear a star; ? = inconclusive; . = not tested or not shown; ! = not active in a repeat; [ ] = remark or other dose. Calls follow the shape of the dose curve; as a rule, active = well fitted curve in the direction sought with a large enough effect; inconclusive = small, poorly fitted or top-dose-only effect, or another doubt; inactive = no such curve, though single readings can be large; an effect the other way counts as inactive or inconclusive. Unless noted, % is scaled to controls: 0 for no effect and ±100 for the full control effect; potency is read from the fitted curve at half-maximal effect.

SMILES | Tau fibril ThT | Tau FP inhib | VDR inhibitor | Tau fluor cs | PLK1 PBD inh | Sfp inh
COc1ccc(Cl)cc1C1=NOC2(CCC2)C(=O)N1Cc1ccc(NC(C)=O)cc1 | . | . | . | . | -5% | .
COc1ccccc1N1CCN(C(=O)c2cccc(C(=O)N3CCN(c4ccccc4OC)CC3)c2)CC1 | . | . | 27% | . | 5% | 17%
CCN(CC)CCC(c1cc(OC)c(OC)c(OC)c1)c1c(OC)cc(OC)c2c1OC(=O)CC2c1ccc(N(C)C)cc1 (centres undefined) | . | . | -14% | . | . | 4%
Clc1cccc(-c2ccc(C3Nc4cccc5cccc(c45)N3)o2)c1 | . | . | -23% | . | . | .
O=C(Nc1ccccc1-c1nc2ccccc2[nH]1)c1ccc(N2C(=O)CCC2=O)cc1 | 6% | -13% | 7% | -11% | 12% | 18%
CSc1ccc(C(=S)N2CCCCCC2)cc1 | . | . | -16% | . | -24% | -21%
CC1Cc2ccccc2N1c1nc(C2CC2)nc2c1nnn2Cc1ccccc1 (centres undefined) | -4% | -1% | 5% | -5% | -8% | -7%
CCCc1nc2c(sc3nc4c(cc32)COC(C)(C)C4)c(=O)n1Cc1ccco1 | -3% | 7% | 2% | 0% | -6% | 28µM*
Cc1cccc(-c2cc3nc(C)cc(NCCCn4ccnc4)n3n2)c1 | -11% | 2% | 3% | -14% | 24µM* | -5%
CN(C)c1ccc(N=Nc2ccc(S(=O)(=O)O)cc2)c2ccccc12 | 5µM* | 2% | -7% | ? | ? | 7%
CSc1nc2cc(Cl)ccc2s1 | -10% | -1% | 10% | -13% | -12% | 7%
CCOC(=O)CC1Sc2ccccc2NC1=O (centres undefined) | 0% | -1% | 0% | -1% | -26% | ?
O=C(COC(=O)c1c[nH]c(=O)[nH]c1=O)Nc1ccccc1F | 3% | 3% | 2% | 4% | -16% | 71µM*
CC(C)c1ccccc1NC(=O)COC(=O)/C=C/c1cccc([N+](=O)[O-])c1 | -8% | -4% | ? | -12% | 15µM* | -2%
S=C(NCc1cccnc1)NCc1cccnc1 | 1% | 4% | -10% | -3% | 0% | 11%
COc1ccccc1NS(=O)(=O)c1cc(NC(=O)C(C)NC(N)=O)ccc1N1CCCC1 (centres undefined) | . | . | ? | . | 13µM* | .
Cc1c(C)c2c(OCC(=O)O)cc3c(c2oc1=O)CCC(C)(C)O3 | . | . | -16% | . | -6% | 15%
COCCCN(C(=S)Nc1ccc(C)cc1Cl)C(C)c1ccncc1 (centres undefined) | -6% | 1% | 11% | -9% | -5% | -10%
COc1cccc(OCc2nc3ccccc3n2CCOc2ccc(C)cc2)c1 | ? | -1% | 14% | -18% | . | .
CCOC(=O)C1=C(C)N(c2ccc(OC)cc2)C(=O)/C1=C\c1ccc(O)c(OCC)c1 | 25µM* | ? | ? | ? | -14% | 20µM*
COc1ccc(C(=O)CSc2nnc(-c3cccnc3)n2Cc2ccco2)cc1 | -13% | -6% | 14% | -4% | -13% | 0%
Cc1ccc(Nc2nc(C3CC3)cs2)cc1 | ? | 6% | . | ? | . | 45µM*
CCOc1ccc(N/C=C/C(=O)c2ccc3ccccc3c2)c([N+](=O)[O-])c1 | 1.1µM* | 2% | 0% | ? | -13% | 20%
Oc1ccc(F)c2cccnc12 | -12% | -15% | 40µM* | -5% | 5.3µM* | 5%
O=C(COc1ccc(CNC[C@H]2O[C@@H](n3ccc(=O)[nH]c3=O)[C@H](O)[C@@H]2O)cc1)Nc1ccccn1 | . | . | . | . | -6% | .
SMILES | Tau fibril ThT | Tau FP inhib | VDR inhibitor | Tau fluor cs | PLK1 PBD inh | Sfp inh
COc1ccc(-c2coc3cc4oc(=O)c(CC(=O)O)c(C)c4cc23)cc1 | . | . | -3% | . | 1% | -6%
Cc1cccc(-c2cc(=O)c3cc(Br)ccc3o2)c1 | ? | 2% | -4% | -14% | . | 79µM*
Cc1ccc(C)c(NC(=S)c2ccccn2)c1 | ? | ? | -14% | -23% | 24µM* | -19%
COc1c(Cl)cc(-c2noc(C)c2C(=O)NCc2ccccc2)cc1Cl | -3% | -5% | -16% | -25% | 30µM* | -2%
COc1cc2c(cc1NC(=O)C(C)Sc1ccc(NC(C)=O)cc1)oc1ccccc12 (centres undefined) | -1% | ? | -7% | ? | ? | 15%
CC(C)(C)c1cc(CN2CCCCC2)cc(C(C)(C)C)c1O | 2% | 1% | . | 0% | . | 35µM*
Cc1ccc2[nH]c(=O)c(CN(CCc3ccccc3)C(c3nnnn3Cc3ccco3)C(C)C)cc2c1 (centres undefined) | . | 0%[0.0958 µM] | -2% | 7%[0.0958 µM] | -3% | 18µM*
Cc1c(C(=O)OCC(=O)N(C)CC(=O)Nc2ccc(F)cc2)oc2ccccc12 | . | . | -16% | . | -24% | .
CCOc1cc(CNc2ccccc2SC)ccc1O | ? | 10% | . | ? | . | 56µM*
Clc1ccc(-c2csc(N/N=C\c3cccnc3)n2)cc1 | ? | 1% | -10% | ? | 1% | 56µM*
COc1ccc(NC(=O)COC(=O)/C=C/C(=O)OCC(=O)Nc2ccc(OC)c(Cl)c2)cc1Cl | 0% | 10% | -8% | -2% | -6% | 79µM*
COCCCNc1c2c3c(cccc3[nH]c1=O)C(=O)c1ccccc1-2 | ? | 2% | -9% | ? | 0.38µM* | 79µM*
CC1=C(C(=O)N2CCCCCC2)CC(CC(=O)NCCCN(C)C)C(=O)N1Cc1ccc(F)cc1 (centres undefined) | . | . | . | . | 0% | .
CCOC(=O)[C@]12CCC=C1N(Cc1ccc3c(c1)OCO3)C(=O)[C@H](CC(=O)N1CCN(C(=O)c3ccco3)CC1)C2 | . | . | . | . | 2% | .
CCCCn1c(SCC(=O)NCc2ccco2)nc2ccc(N3CCOCC3)cc2c1=O | -7% | -4% | -7% | -2% | -15% | 45µM*
CCCCCCCC/C=C\CCCCCCCC(=O)NCCc1ccc(O)c(O)c1 | ? | ? | ? | 14µM*![quencher] | 24µM* | 9%
CC(=O)NCCNc1nc2cc(-c3cscc3C)sc2c(=O)n1C | . | . | . | . | -6% | .
CC(=O)Oc1ccccc1N(C(C)=O)S(=O)(=O)c1ccc2ccccc2c1 | -7% | 5% | -19% | -2% | ? | 0%
COc1ccccc1NS(=O)(=O)c1cc(NC(=O)COc2ccccc2)ccc1N1CCOCC1 | . | . | -17% | . | -6% | .
Oc1c(N=Nc2nn[nH]n2)ccc2ccccc12 | . | . | . | . | 17µM* | .
CC(C)(Oc1ccc(-c2ccco2)cc1)C(=O)O | -13% | -4% | . | 0% | . | 35µM*
